The supplement of paper PMC7411640
Counter-ions that a name gives are not always drawn.

System: MDA-MB-468
Test: phospho-S6 immunofluorescence (DAPI-normalised), per-plate z-score; higher = higher phospho-S6 signal (less pathway suppression)
Settings: 24 h
Description: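 GPCR-targeted compound library (MedChemExpress HY-L006) tested on MDA-MB-468 PTEN-null TNBC cells in 384-well plates at 0.1, 1 or 10 uM, combined with vehicle, GDC0941 450 nM or lapatinib 1 uM, for 24 h. Phospho-S6 (S240/244) immunofluorescence normalised to DAPI and expressed as a per-plate z-score; values are the mean of biological triplicates.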

| Structure (SMILES) | phospho-S6 immunofluorescence (z-score) (co-treatment: GDC0941 450 nM) | phospho-S6 immunofluorescence (z-score) (co-treatment: lapatinib 1 uM) | phospho-S6 immunofluorescence (z-score) (co-treatment: vehicle) |
| --- | --- | --- | --- |
| CCc1cc2c(cc1CC)CC(NC[C@H](O)c1ccc(O)c3[nH]c(=O)ccc13)C2 [Indacaterol (maleate)] (compound 10 µM) | -0.81 | -1.41 | 0.92 |
| CCC1(c2c[nH]cn2)Cc2ccccc2C1 [Atipamezole (hydrochloride)] (compound 10 µM) | -0.61 | 0.37 | 1.24 |
| COc1ccc(CNC(=O)c2cc(-c3cncc(C)c3)ncc2-c2nccs2)nc1OC (compound 10 µM) | -0.61 | -0.5 | 0.26 |
| CC(O)Cn1cnc2c1c(=O)n(C)c(=O)n2C (stereo unspecified) [Proxyphylline] (compound 10 µM) | 0.64 | 0.19 | -0.72 |
| Cc1nc(C#Cc2cccnc2)cs1 [MTEP (hydrochloride)] (compound 10 µM) | -0.31 | -0.65 | -0.75 |
| OC(CCN1CCCCC1)(c1ccccc1)C1CCCCC1 (stereo unspecified) [Trihexyphenidyl (hydrochloride)] (compound 10 µM) | -0.3 | -0.52 | 0.56 |
| CN(C)CCc1c[nH]c2ccc(Cn3cncn3)cc12 [Rizatriptan (benzoate)] (compound 10 µM) | -1.62 | 0.19 | -1.1 |
| Oc1ccc(C2CNCCc3c2cc(O)c(O)c3Cl)cc1 (stereo unspecified) [Fenoldopam (mesylate)] (compound 10 µM) | 1.13 | -0.01 | 0.83 |
| CCN(CC)CCOC(=O)[C@@H](Cc1cccc2ccccc12)C[C@@H]1CCCO1 [Naftidrofuryl (oxalate)] (compound 10 µM) | -1.27 | -0.87 | -1.37 |
| CC(C)(C)C(=O)C(=Nc1ccc(Cl)cc1)NNc1ccc(Cl)cc1 (compound 10 µM) | -3.52 | -6.25 | -3.76 |
| CN1CCC(=C2c3ccccc3CCn3c(C=O)cnc32)CC1 [Alcaftadine] (compound 10 µM) | -0.88 | 1.09 | -0.66 |
| O=C(CN1C(=O)C2(CCCC2)NC[C@H]1c1cc(F)cc(F)c1)Nc1ccc2c(c1)C[C@@]1(C2)C(=O)Nc2ncccc21 [MK-3207 (Hydrochloride)] (compound 10 µM) | -0.51 | -0.06 | -0.48 |
| C(=C\c1ccccc1)/CN1CCN(C(c2ccccc2)c2ccccc2)CC1 [Cinnarizine] (compound 10 µM) | 0.86 | 0.22 | 1.3 |
| CC(C)NCC(O)COc1ccc(CCOCC2CC2)cc1 (stereo unspecified) [Betaxolol] (compound 10 µM) | 0.15 | 0.69 | -0.54 |
| CCOC(=O)N1CCC(NCCNC(=O)c2ccccc2C)CC1 (compound 10 µM) | 0.96 | -0.15 | 1.13 |
| Cc1c(-c2ccccc2)oc2c(C(=O)OCCN3CCCCC3)cccc2c1=O [Flavoxate (hydrochloride)] (compound 10 µM) | 0.25 | 0.29 | 0.07 |
| Cc1cccc(C#Cc2ccccc2)n1 [MPEP (Hydrochloride)] (compound 10 µM) | -0.92 | 0.68 | -0.14 |
| CCN1CCCC1CNC(=O)c1cc(S(=O)(=O)CC)c(N)cc1OC (stereo unspecified) [Amisulpride] (compound 10 µM) | 0.37 | 0.58 | 0.83 |
| CN1CCN(C2=Nc3ccccc3Oc3ccc(Cl)cc32)CC1 [Loxapine (succinate)] (compound 10 µM) | 0.7 | 1.22 | -1.15 |
| CCCCC1=NC2(CCCC2)C(=O)N1Cc1ccc(-c2ccccc2-c2nnn[nH]2)cc1 [Irbesartan] (compound 10 µM) | 0.03 | 0.13 | 0.09 |
| Cn1c(SCC(=O)N2CCC[C@H]2C(=O)Nc2ccccc2-c2ccccc2)nc2ccccc21 (compound 10 µM) | 0.08 | 1.59 | 0.81 |
| Cc1cc2c(cc1CC(=O)c1sccc1S(=O)(=O)Nc1onc(C)c1Cl)OCO2 [Sitaxsentan (sodium)] (compound 10 µM) | 0.35 | 0.35 | 0.45 |
| CN(C)CCc1c[nH]c2ccc(CS(=O)(=O)N3CCCC3)cc12 [Almotriptan (malate)] (compound 10 µM) | 0.95 | 0.57 | 0.38 |
| CCC(N)(C(=O)O)c1ccc(C(=O)O)cc1 (stereo unspecified) (compound 10 µM) | 0.66 | 0.12 | -0.54 |
| COc1cc(/C=C/C(=O)NCCn2c(C(F)(F)F)cc3ccccc32)cc(OC)c1OC (compound 10 µM) | -3.69 | -6.85 | -8.39 |
| CNC[C@H](O)c1cccc(O)c1 [(R)-(-)-Phenylephrine (hydrochloride)] (compound 10 µM) | 0.67 | 1.18 | 1.13 |

| Structure (SMILES) | phospho-S6 immunofluorescence (z-score) (co-treatment: GDC0941 450 nM) | phospho-S6 immunofluorescence (z-score) (co-treatment: lapatinib 1 uM) | phospho-S6 immunofluorescence (z-score) (co-treatment: vehicle) |
| --- | --- | --- | --- |
| CCc1c(C)[nH]c2c1C(=O)C(CN1CCOCC1)CC2 (stereo unspecified) [Molindone (hydrochloride)] (compound 10 µM) | -0.5 | 0.28 | 0.19 |
| Cc1cc(C)nc(NS(=O)(=O)c2ccc(NC(=S)NC(=O)COc3ccc(Br)cc3Cl)cc2)n1 (compound 10 µM) | 0.46 | -0.41 | 0.28 |
| CC(C)(C(=O)O)c1ccc(C(O)CCCN2CCC(C(O)(c3ccccc3)c3ccccc3)CC2)cc1 (stereo unspecified) [Fexofenadine (hydrochloride)] (compound 10 µM) | -0.31 | -0.84 | -0.42 |
| CN(C)C(=O)C(CCN1CCC(O)(c2ccc(Cl)cc2)CC1)(c1ccccc1)c1ccccc1 [Loperamide (hydrochloride)] (compound 10 µM) | -1.31 | -3.22 | -0.37 |
| Brc1c(NC2=NCCN2)ccc2nccnc12 [UK 14,304 (tartrate)] (compound 10 µM) | 0.91 | 1.2 | 0.14 |
| Cc1cc(C(C)(C)C)c(O)c(C)c1CC1=NCCN1 [Oxymetazoline (hydrochloride)] (compound 10 µM) | 0.28 | -0.17 | -0.03 |
| CC(C)C[C@H](NC(=O)[C@H](CC(C)C)NC(=O)[C@H](Cc1ccccc1)NC(=O)[C@@H](N)CO)C(=O)N[C@@H](CCCN=C(N)N)C(=O)N[C@@H](CC(N)=O)C(=O)O (compound 10 µM) | -1.01 | -0.25 | 0.03 |
| O=C(O)CCc1ccc(NCc2cccc(Oc3ccccc3)c2)cc1 (compound 10 µM) | -0.04 | 0.32 | 1.24 |
| CN(C)CCC(c1ccc(Cl)cc1)c1ccccn1 (stereo unspecified) [Chlorpheniramine (maleate)] (compound 10 µM) | -5.85 | -10.5 | -8.97 |
| Cc1cc(O[C@@H](CCC(F)(F)F)c2ccc(C(=O)NCCC(=O)O)cc2)cc(C)c1-c1ccc(C(C)(C)C)cc1 [Adomeglivant] (compound 10 µM) | -4.72 | -7.2 | -6.79 |
| CC(C)Cc1ccc([C@@H](C)C(=O)NS(C)(=O)=O)cc1 [Reparixin] (compound 10 µM) | 0.03 | 0.34 | -1.14 |
| CN(C)CCCN1c2ccccc2Sc2ccccc21 [Promazine (hydrochloride)] (compound 10 µM) | -0.07 | -1.25 | 0.4 |
| CN1C2CCCC1CC(NC(=O)c1nn(C)c3ccccc13)C2 (stereo unspecified) [Granisetron (Hydrochloride)] (compound 10 µM) | 1.08 | 0.62 | -0.01 |
| OC(CCN1CCCCC1)(c1ccccc1)C1CC2C=CC1C2 (stereo unspecified) [Biperiden (Hydrochloride)] (compound 10 µM) | -1.68 | -0.97 | -1.56 |
| c1ccc2c(c1)OCC(CN1CCCCC1)O2 (stereo unspecified) [Piperoxan (hydrochloride)] (compound 10 µM) | 0.28 | 0.61 | 0.8 |
| CC[C@H](C)[C@H](NC(=O)[C@H](Cc1ccc(O)cc1)NC(=O)[C@@H](NC(=O)[C@H](CCCNC(=N)N)NC(=O)[C@@H](N)CC(=O)O)C(C)C)C(=O)N[C@@H](Cc1c[nH]cn1)C(=O)N1CCC[C@H]1C(=O)O [Angiotensin (1-7)] (compound 10 µM) | 0.11 | 0.71 | -0.4 |
| CN(C)CCOC(c1ccccc1)c1ccccc1.Cn1c(=O)c2[nH]c(Cl)nc2n(C)c1=O [Dimenhydrinate] (compound 10 µM) | -1.22 | 0.01 | -0.02 |
| CC(C)NCC(O)COc1ccc(CC(N)=O)cc1 (stereo unspecified) [Atenolol] (compound 10 µM) | 0.35 | 1.32 | 0.52 |
| c1ccc2c(c1)CCCC2C1=NCCN1 (stereo unspecified) [Tetrahydrozoline (hydrochloride)] (compound 10 µM) | 0.32 | 0.87 | 0.75 |
| C[C@H]1C[C@@H]2[C@H]([C@@H](O)C[C@@]3(C)[C@H]2CC[C@]3(O)C(=O)CO)[C@@]2(C)C=CC(=O)C=C12 [Methylprednisolone] (compound 10 µM) | 0.3 | 3.09 | 0.51 |
| COc1cc2nc(N3CCN(C(=O)C4COc5ccccc5O4)CC3)nc(N)c2cc1OC (stereo unspecified) [Doxazosin (mesylate)] (compound 10 µM) | -3.46 | -7.7 | -8.17 |
| CCOCCn1c(C2CCN(CCc3ccc(C(C)(C)C(=O)O)cc3)CC2)nc2ccccc21 [Bilastine] (compound 10 µM) | 0.51 | 0.94 | -0.28 |
| CC(C)(Cc1nc(-c2ccc(O)cn2)no1)C(=O)NC1=C(C(=O)O)CCCC1 (compound 10 µM) | 0.73 | 0.37 | 1.12 |
| COc1cc(C(C)=O)ccc1OCCCN1CCC(c2noc3cc(F)ccc23)CC1 [Iloperidone] (compound 10 µM) | 0.52 | -0.23 | 0.38 |
| COc1ccc(NS(=O)(=O)c2sc3ccc(Cl)cc3c2C)cc1N1CCNCC1 (compound 10 µM) | 0.28 | -1 | 0.35 |
| CC(C)(C)C1CCC(N(Cc2ccc(C(=O)NCCC(=O)O)cc2)C(=O)Nc2ccc(OC(F)(F)F)cc2)CC1 (stereo unspecified) (compound 10 µM) | -3.4 | -4.75 | -1.64 |
